Assay outcomes from PubChem.
A selection: hits, their analogues and other compounds. The true share with any hit is near 1.6%.
KCNQ2 inh = inhibitors of rat KCNQ2 potassium channel | CHO-K1 KCNQ2, FluxOR thallium flux, 20 min; hits give low values | 310,000 compounds, 1.1% hits | B-score at 10 µM;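 active = fluorescence ratio B-score at most minus 3 library SDs, with starting brightness B-score within 2 library SDs, cut at about -5.5 in these data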
Target sequence (O88943 whole entry, looked up): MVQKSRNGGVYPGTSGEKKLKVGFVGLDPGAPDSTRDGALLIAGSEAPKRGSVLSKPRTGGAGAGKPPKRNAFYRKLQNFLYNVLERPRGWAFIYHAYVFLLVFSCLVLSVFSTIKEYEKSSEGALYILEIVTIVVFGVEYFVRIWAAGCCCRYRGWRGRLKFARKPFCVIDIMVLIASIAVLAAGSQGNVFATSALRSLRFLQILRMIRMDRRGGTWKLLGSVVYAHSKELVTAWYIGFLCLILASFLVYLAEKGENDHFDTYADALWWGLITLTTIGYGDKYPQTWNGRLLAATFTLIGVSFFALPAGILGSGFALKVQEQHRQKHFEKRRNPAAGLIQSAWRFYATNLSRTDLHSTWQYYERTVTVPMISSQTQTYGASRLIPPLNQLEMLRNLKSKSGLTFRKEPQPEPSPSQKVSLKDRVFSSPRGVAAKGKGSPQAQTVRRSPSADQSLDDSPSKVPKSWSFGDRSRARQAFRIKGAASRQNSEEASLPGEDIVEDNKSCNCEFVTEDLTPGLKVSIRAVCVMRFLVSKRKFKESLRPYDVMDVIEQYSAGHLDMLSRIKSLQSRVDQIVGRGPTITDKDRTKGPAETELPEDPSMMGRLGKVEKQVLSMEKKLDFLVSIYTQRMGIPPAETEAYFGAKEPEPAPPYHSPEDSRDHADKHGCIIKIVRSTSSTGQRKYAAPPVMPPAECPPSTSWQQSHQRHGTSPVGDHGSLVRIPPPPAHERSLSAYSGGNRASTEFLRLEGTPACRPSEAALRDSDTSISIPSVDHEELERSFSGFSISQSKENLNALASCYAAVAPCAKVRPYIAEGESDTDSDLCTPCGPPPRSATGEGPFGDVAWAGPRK
KCNQ2 enhance = potentiators of rat KCNQ2 potassium channel | CHO-K1 KCNQ2, FluxOR thallium flux fluorescence; hits give high values | B-score at 10 µM | 310,000 compounds, 0.54% hits;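 active = fluorescence ratio B-score at least 3 SD of library B-scores, with initial fluorescence B-score within 3 of them, cut at about 5.3 in these data; same plate scores as AID 2156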;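 also: B-score of peak minus minimum over baseline fluorescence ratio after K+ and Tl+ stimulus; positive B-score means potentiation of KCNQ2 with more thallium influx and brighter signal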
Kir21 confirm = confirmation of mouse Kir2.1 potassium channel inhibitors | shares compounds with KCNQ2 enhance | Kir2.1-expressing cells, FluxOR thallium flux fluorescence; hits give low values | Tl flux remaining, % of negative control (hits give low values), % at 10 µM | 2,300 compounds, 41% hits;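 active = Primary-screen hit whose thallium flux fell at least 3 control SD below untreated wells in both duplicates, with normal baseline fluorescence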
HEK293 Tl flux = alters thallium flux in parental HEK293 cells, Kir2.1 counter-screen; shares compounds with KCNQ2 enhance; FluxOR thallium flux fluorescence; 0% = unstimulated blank wells; FluxOR signal as % of negative control (100 = no effect), % at 10 µM; 2,300 compounds, 19% hits; AID 2105;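 active = dye signal at least 3 control SD above or below untreated wells in both duplicates, raw fluorescence within 3, either direction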;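 also: percent is based on the flux ratio of peak minus minimum fluorescence over baseline F0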
CHO-K1 Tl ctr = alters thallium flux in parental CHO-K1 cells, KCNQ2 counter-screen; shares compounds with KCNQ2 enhance; FluxOR thallium flux fluorescence; zero = vehicle mean+3SD, 100% = vehicle-minus-blank window; activity increase over 3SD of controls, % at 10 µM; 1,200 compounds, 43% hits; AID 2282;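 active = signal rise of at least 3 SD above the untreated control mean, in both duplicate wells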;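 also: counter screen of KCNQ2 potentiator hits so any rise reflects channel-independent effects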
KCNQ1 pot spec = tests whether KCNQ2 potentiators also act on human KCNQ1; shares compounds with KCNQ2 enhance; CHO KCNQ1 stable, FluxOR thallium flux fluorescence; beyond 3SD, as % of vehicle-control signal; activation over 3SD threshold, % at 10 µM; 1,200 compounds, 28% hits; AID 2283;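 active = fluorescence ratio rise of at least 3 SD of vehicle wells above their mean, in both replicate wells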
KCNQ2 pot confirm = rat KCNQ2 channel potentiator confirmation | CHO-KCNQ2 cells, FluxOR thallium flux fluorescence | 1,200 compounds, 68% hits | potentiation, less the hit threshold, % at 10 µM | shares compounds with KCNQ2 enhance | AID 2287;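 active = fluorescence ratio rising 3 SD or more over the vehicle control mean in both replicates, plus primary screen hit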;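 also: peak minus minimum thallium fluorescence divided by baseline after K/Tl stimulus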
Kir21 spec = selectivity of KCNQ2 potentiators: effect on mouse Kir2.1 | activity over 3SD threshold, % at 10 µM | HEK293 Kir2.1, FluxOR thallium flux fluorescence | shares compounds with KCNQ2 enhance | 1,200 compounds, 2% hits;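 active = fluorescence ratio rise of at least 3 SD above the vehicle-control mean, seen in both replicates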
KCNQ2 W236L MoA = KCNQ2 potentiators acting on retigabine-insensitive rat KCNQ2 W236L mutant; shares compounds with KCNQ2 enhance; CHO KCNQ2-W236L, automated patch clamp current; current increase over 3SD of negative controls (%), hits give high values, % at 25 µM; 940 compounds, 10% hits;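 active = current increase at least 3 SD of the untreated controls above them in both duplicate recordings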
Of the large screens only hits and unclear results are named; the others gave an inactive call (follow-up assays come after a bar, where shown).

CN1CCCN(S(=O)(=O)c2ccc(Cl)c(Cl)c2)CC1	none
O=C(OCC(=O)N1CCN(c2ccccc2)CC1)c1nc(Cl)ccc1Cl	none
CC(NC(=O)Nc1cccc([N+](=O)[O-])c1)(C(F)(F)F)C(F)(F)F	none
Cc1cc(C(=O)CSc2nc3ccccc3[nH]2)c(C)n1C	none (no result: KCNQ2 enhance)
COc1ccc(C2NC(=O)NC(c3ccccc3)=C2c2nc3ccccc3s2)cc1 (configuration not stated)	none
CC1=NN(C(=O)COc2ccccc2)C(O)(c2ccccc2)C1 (configuration not stated)	none
CN(CC(=O)Nc1cccc(F)c1)C(=O)CCNC(=O)c1ccco1	none (no result: KCNQ2 enhance)
CC(C)=CC(=O)N1CCCC(N2CCN(c3ccc(F)cc3)CC2)C1 (configuration not stated)	none (no result: KCNQ2 enhance)
CCOC(=O)C1=C(C)N=c2s/c(=C\c3ccc(C(=O)O)cc3)c(=O)n2C1c1ccc(F)cc1 (configuration not stated)	KCNQ2 enhance 7 | Kir21 confirm inactive | HEK293 Tl flux inactive | CHO-K1 Tl ctr 11 | KCNQ1 pot spec inactive | KCNQ2 pot confirm inactive | Kir21 spec inactive | KCNQ2 W236L MoA inactive
CCN(CC)S(=O)(=O)c1cccc(NC(=O)CCNC(=O)NC23CC4CC(CC(C4)C2)C3)c1	none (no result: KCNQ2 enhance)
CN(CCc1cn[nH]c1)C(=O)C1CCC(=O)N(CC2CCCCC2)C1 (configuration not stated)	none (no result: KCNQ2 enhance)
COC(=O)c1sccc1NC(=O)c1ccc(C(C)C)cc1	none (no result: KCNQ2 enhance)
Cc1ccc2c(=O)cc(C(=O)NCc3ccccc3)oc2c1C	none (no result: KCNQ2 enhance)
O=C(CCC1CCCCC1)Nc1c2c(nn1-c1ccc(F)cc1)CS(=O)C2 (configuration not stated)	KCNQ2 enhance 10 | Kir21 confirm inactive | HEK293 Tl flux inactive | CHO-K1 Tl ctr inactive | KCNQ1 pot spec 19 | KCNQ2 pot confirm 47 | Kir21 spec inactive | KCNQ2 W236L MoA inactive
CCCSC(=S)c1c(C)[nH]n(-c2ccccc2)c1=O	KCNQ2 enhance 9.8 | Kir21 confirm inactive | HEK293 Tl flux 424% | CHO-K1 Tl ctr 22 | KCNQ1 pot spec inactive | KCNQ2 pot confirm 54 | Kir21 spec 3.8 | KCNQ2 W236L MoA inactive
O=C1C=CC(=O)N1CCNc1ncc(C(F)(F)F)cc1Cl	none (no result: KCNQ2 enhance) | Kir21 confirm 73.5% | HEK293 Tl flux inactive
Cc1ccc2nc(CCCc3nc4ccc(C)cc4[nH]3)[nH]c2c1	none (no result: KCNQ2 enhance) | Kir21 confirm 70% | HEK293 Tl flux inactive
CC(=O)Nc1ccc(S(=O)(=O)NCc2ccc3[nH]c(C)cc3c2)cc1	KCNQ2 enhance 5.4 | Kir21 confirm inactive | HEK293 Tl flux inactive | CHO-K1 Tl ctr 3.8 | KCNQ1 pot spec inactive | KCNQ2 pot confirm inactive | Kir21 spec inactive
Cc1cc(C)c(C)c(OCCCCN(C)Cc2ccccc2)c1	none (no result: KCNQ2 enhance) | Kir21 confirm 26% | HEK293 Tl flux inactive
Cc1ccc(CNC(=O)C2CCC(=O)N(CCc3cccc(F)c3)C2)cc1 (configuration not stated)	none
O=C(OCc1ccc(Cl)c(Cl)c1)c1ccccn1	none
Nc1sc(-c2ccccc2)n[n+]1Cc1cccc2cccnc12	none (no result: KCNQ2 enhance) | Kir21 confirm inactive | HEK293 Tl flux inactive
O=C(CC12CC3CC(CC(C3)C1)C2)Nc1c(F)cccc1F	KCNQ2 enhance 10 | Kir21 confirm inactive | HEK293 Tl flux inactive | CHO-K1 Tl ctr inactive | KCNQ1 pot spec inactive | KCNQ2 pot confirm 33 | Kir21 spec inactive | KCNQ2 W236L MoA inactive
